Here are results for 34 compounds from PMC5540273 (PLoS ONE, 2017).
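Further: KINOMEscan kinase panel screen.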

The experiment concerns TLK2. Particulars: concentration: 1 μM, replicates: in singlicate; n = 1.
As for `O=C(Nc1n[nH]c2nc(-c3nccs3)c(Br)cc12)C1CCCC1` [SB-742609], the “%Inh” value turned out to be 0%.
To `CC1=C(C(=O)Nc2cc3cn[nH]c3cc2F)C(c2ccc(C(F)(F)F)cc2)CC(=O)N1` (stereo not shown) [GSK429286] belongs 0%; to `CSc1nn2c(=O)cc(N3CCOCC3)nc2n1Cc1cccc(C(F)(F)F)c1C` [GSK2363608], 0%.
To `Cl.O=C(Nc1cccc(-c2nn3ncccc3c2-c2ccnc(Nc3cccnc3)n2)c1)c1c(F)cccc1F` [GSK312879] belongs 0%.
For the compound `Cc1ccc(NC(=O)Nc2cccc(Cl)c2)cc1-c1ccc(C(=O)Nc2ccncc2)cc1` [GSK1398468], the “%Inh” value is 12%.
Consider `CC(=O)Nc1nc2cnc(Nc3cc(NC(=O)c4cccc(CCC#N)c4)ccc3C)nc2s1`, for which the “%Inh” value is 7%.
For `COc1cccc(NC(=O)NC2CCN(c3ccnc(Nc4ccc(F)cc4)n3)C2)c1` (stereo not shown) [GSK1379721], the “%Inh” value is given as 4%.
As for `CS(=O)(=O)c1ccc(-c2nc3n(c2-c2ccncc2)CCC3)cc1` [SKF-105942], the figure is 0%; as for `CCCc1ccc(S(=O)(=O)NC2CCN(c3ccnc(Nc4ccc(F)cc4)n3)C2)cc1` (stereo not shown) [GSK1379715], 0%.
In the case of `O=S(=O)(c1ccc(-c2ccnc3[nH]ccc23)cc1)N1CCCC1` [GSK846226], the “%Inh” value came to 19%.
To `Cc1ccc(NC(=O)Nc2cc(C(C)(C)C)nn2-c2ccccc2)cc1` [GSK1014915] belongs 0%; to `CN(C)CCN(C)C(=O)c1cc(-c2ccncc2)c(-c2ccc(Cl)c(O)c2)o1.Cl.Cl` [SB-710397], 0%.
To `O=C(O)COc1ncnc2cc(-c3ccc4[nH]ncc4c3)sc12` belongs 0%; to `Cc1cccc(-c2nc(C)cc(Nc3ccncc3)n2)n1` [GSK257997], 0%.
As for `O=C(Nc1n[nH]c2nc(-c3nccs3)c(Br)cc12)C1CC1` [SB-742251], the figure is 0%; as for `Nc1nc(-c2nccs2)c(-c2ccnc3ccccc23)s1` [GW693542], 0%.
Take `CC(C)(C)c1ccc(C(=O)Nc2cn3cc(-c4cccnc4)ccc3n2)cc1`: the “%Inh” value worked out at 5%.
To `Cn1ccc2ncnc(Oc3ccc(NC(=O)Nc4ccccc4)cc3)c21` belongs 0%; to `Cl.c1ccc(-c2n[nH]cc2-c2ccnc(-c3ccc(CN4CCOCC4)cc3)c2)nc1` [GW776245], 0%; to `COc1cc2ncn(-c3cc(OCC4CCCO4)c(C(N)=O)s3)c2cc1OC` (stereo not shown) [GSK204607], 11%.
As for `COc1ccc(C2=C(Nc3cccc(C(=O)O)c3)C(=O)NC2=O)cc1` [SB-390765], the “%Inh” value was 0%.
Regarding `Fc1cc(Cl)ccc1Nc1ccnc2cc(-c3ccc(CN4CCCCC4)o3)ccc12` [GW560116], the “%Inh” value is recorded as 0%.
As for `O=c1cc(N2CCOCC2)nc2n(Cc3cccc(Cl)c3Cl)ccn12` [GSK2286295], the figure is 0%; as for `O=C(Nc1ccccc1)Nc1cccc(Oc2ccc3nccn3n2)c1`, 0%.
As for `Nc1ncnc2[nH]c(-c3ccccc3)nc12` [AH5015], the “%Inh” value is 0%.
For `Cc1cccc(-c2nc(-c3ccc(S(C)(=O)=O)cc3)sc2-c2ccnc(NCCc3ccccc3)c2)c1`, the “%Inh” value stood at 4%.
Consider `O=C(Nc1n[nH]c2cc(-c3cccc(F)c3F)ccc12)C1CC1` [SB-733894], for which the “%Inh” value stood at 5%.
As for `CN1C(=O)C(Nc2ccc(Cl)c(C(=O)O)c2)=C(c2ccc(Cl)cc2)C1=O` [SB-404290], the figure is 0%.
Turning to `Cn1cncc1-c1ccc2ncnc(Nc3ccc(OCc4ccccc4)cc3)c2c1` [GW320571], the “%Inh” value amounted to 0%.
To `Cn1ccc2ncnc(Oc3cccc(C(=O)Nc4ccccc4)c3)c21` belongs 7%; to `Fc1cc(Cl)ccc1Nc1ccnc2cc(I)ccc12` [GW551191], 0%.
As for `COc1cc2ncnc(Nc3ccc4nc(-c5ccccc5)[nH]c4c3)c2cc1OC.Cl` [GW282450], the figure is 0%; as for `COc1cccc(-c2cc(-c3c[nH]nc3-c3ccccn3)ccn2)c1` [GW680338], 0%.
On to `COc1ccc(CNC(=O)NC2CCN(c3ccnc(Nc4cc(OC)c(OC)c(OC)c4)n3)C2)cc1` (stereo not shown) [GSK1379748], for which the “%Inh” value stood at 0%.
